Source: PubChem BioAssay (NCATS)
Inconclusive results are not listed. Where a call stands in place of a potency, no number is given. Activity calls are given as the source filed them. Unless noted, calls come from the whole dose curve; as a rule, active = well fitted curve in the direction sought with a large enough effect; inconclusive = small, poorly fitted or top-dose-only effect, or another doubt; inactive = no such curve, though single readings can be large; an effect the other way counts as inactive or inconclusive.

Assays:
Furin (Homo sapiens) = Furin (Homo sapiens) (UniProt P09958); experiment: Furin counterscreen qHTS for Zika virus inhibitors (AID 1347149);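 note: purified recombinant full-length human furin enzyme at 5 nM; fluorescence gain from furin cutting a BOC-RVRR-AMC peptide substrate over 15 min; top concentration of the series differs between compounds; nearly all actives have a fitted effect of over 70% in size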
Outline: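 Counterscreen measures cleavage of 2 microM BOC-RVRR-AMC, below its ~15 microM Km, by 5 nM full-length human furin at pH 7.0 after a 15-min compound preincubation. Inhibition derives from the 15-min fluorescence increase at 37C.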

[1] = Vero cells viability qHTS for Zika virus inhibitors (AID 1347167)
Outline: (§1)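 qHTS titration; 24-48 h compound exposure, 37 degrees C/5% CO2; DMEM, 4% FBS; CellTiter Glo ATP luminescence.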

[2] = HepG2 cells viability qHTS for Zika virus inhibitors (AID 1347168)
Outline: as §1

[3] = Tertiary RLuc qRT-PCR qHTS assay for Zika virus inhibitors (AID 1347169); note: nearly all actives have a fitted effect of over 55% in size; note: potency is the fitted concentration of half-maximal effect; for activity change, negative = inhibition: top concentration of the series differs between compounds
Outline: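 Vero cells (1,000 per well) plated overnight at 37 degrees C, treated with compound in DMSO, then infected with recombinant ZIKV-RLuc (Cambodian) at MOI 1-2 for 48-72 hrs. Live-cell Renilla luciferase substrate added; luminescence read after 1-1.5 hrs.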

[4] = system: Zika virus NS2B-NS3 protease (linked construct); experiment: Confirmatory screen NINDS AMC qHTS for Zika virus inhibitors (AID 1347152); note: nearly all actives have a fitted effect of over 70% in size; note: potency is the fitted concentration of half-maximal effect;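 for activity change, negative = inhibition: AMC fluorescence gain from cleaved Bz-Nle-KRR-AMC substrate over 15 min; top concentration of the series differs between compounds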
Outline: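 Purified NS2B-NS3 protease with NS2B hydrophilic domain linked to NS3 protease domain by flexible linker, 1 nM final in 10 mM Tris-HCl pH 8.0, 0.01% Tween 20. Compounds preincubated 15 min, room temperature; Bz-Nle-KRR-AMC 10 microM (Km 18.3 µM); 15-min fluorescence change, 4-parameter Hill fit.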

[5] = system: Zika virus NS2B-NS3 protease (unlinked complex); experiment: Confirmatory screen GU AMC qHTS for Zika virus inhibitors (AID 1347153); note: nearly all actives have a fitted effect of over 70% in size;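 for potency: enzyme at 25 nM with substrate at 10 µM below its Km of 18.3 µM; potency is the fitted concentration of half-maximal effect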
Outline: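 Fluorescence change (ex 340/em 450 nm) over 15 min, ~20% substrate conversion, normalized to no-inhibitor and no-enzyme controls, then Hill-fitted. Unlinked protease at 25 nM; AMC peptide 10 µM.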

[6] = target: Cytochrome P450 3A4 (Homo sapiens) (UniProt P08684); experiment: qHTS Assay for Inhibitors and Substrates of Cytochrome P450 3A4 (AID 884); note: potency is the fitted concentration of half-maximal effect; nearly all actives have a fitted effect of over 50% in size
Outline: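 Luminescent readout of luciferin produced by CYP3A4 (20 nM) dealkylation of Luciferin-PPXE, 25 uM (its KM). NADPH-driven reaction ran 60 min at RT after 10 min compound preincubation; data scaled to 57 uM ketoconazole as 100% inhibition.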

[7] = target: Cytochrome P450 3A4 (Homo sapiens) (UniProt P08684); experiment: qHTS Assay for Activators of Cytochrome P450 3A4 (AID 885); note: nearly all actives have a fitted effect of over 65% in size
Outline: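 Activators are scored by enhanced luminescence from CYP3A4 conversion of luciferin-PPXE (25uM, equal to KM) to luciferin, after 60 min at RT with an NADPH-regenerating system.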

[8] = Confirmation and Secondary Assay for Modulators of Hemoglobin Beta Chain Splicing at IVS2 654 locus (AID 910);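 note: HeLa cells stably carrying EGFP split by mutant beta-globin IVS2-654 intron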
Outline: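 HeLa cells stably expressing EGFP interrupted by β-globin IVS2-654 intron, seeded overnight in Opti-MEM/2% FCS, then treated 2 days at 37 °C. Restored splicing read as total peak GFP intensity per well by laser scanning cytometry (488 nm excitation, 500–520 nm emission); 500 nM antisense PNA as control.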

[9] = Confirmation and Secondary Assay for Modulators of Hemoglobin Beta Chain Splicing at IVS2 705 locus (AID 930);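 note: HeLa cells stably expressing the EGFP-705 splicing reporter; GFP fluorescence per well restored by corrected splicing of the IVS2-705 intron in EGFP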
Outline: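 Splice-correction reporter: EGFP cDNA split by beta-globin intron 2 bearing the 705 mutation, stably in HeLa. Compound incubation 2 days, 37C; fluorescent objects 5-250 µm summed per well.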

[10] = qHTS Assay for Lipid Storage Modulators (AID 1519; calls by dose curve); conditions: Drosophila S3 cells, BODIPY lipid droplet/cell ratio, laser cytometry, cells loaded with oleic acid
Outline: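 Cells seeded at 5,000 per well were treated with compounds over a concentration series and loaded with oleic acid (400 uM, as added). Lipid droplet fluorescence (488 nm excitation, 500-530 nm channel) was read by laser-scanning cytometry and normalized to 20 uM Triacsin C.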

[11] = Confirmatory screen NINDS Rhodamine qHTS for Zika virus inhibitors (AID 1347161); note: nearly all actives have a fitted effect of over 60% in size; note: potency is the fitted concentration of half-maximal effect;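 for activity change, negative = inhibition: purified Zika NS2B-NS3 protease with linked NS2B cofactor domain and Rhodamine110 peptide substrate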
Outline: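 Enzyme (25 nM, linked NS2B-NS3) was preincubated 15 min with compound in 10 mM Tris-HCl pH 8.0, 0.01% Tween 20. Rhodamine110 substrate (1.5 microM) was then added and fluorescence read at start and after 15 min.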

[12] = system: Zika virus NS2B-NS3 protease (linked); experiment: 384 well plate NINDS AMC confirmatory qHTS for Zika virus inhibitors (AID 1347163); note: potency is the fitted concentration of half-maximal effect; nearly all actives have a fitted effect of over 50% in size
Outline: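 Fluorescence at 355/460 nm was read after 25 minutes of cleavage of 30 microM Ac-VKTGKR-AMC at room temperature, in the dark. Before substrate addition, compounds (up to 1 mM final) sat ~15 minutes with 5, 30 or 60 nM linked protease. Signals were normalized to no-enzyme and no-inhibitor wells.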

[13] = target: Glucocorticoid receptor (Homo sapiens) (UniProt P04150); experiment: GR-GFP Redistribution (AID 450;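 active = compounds whose dose series gives a full or clear partial fitted curve of increased nuclear translocation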; note: potency is the fitted concentration of half-maximal effect); conditions: U2OS GR-GFP nuclear translocation, laser cytometry, 2 h
[14] = target: Glucocorticoid receptor (Homo sapiens) (UniProt P04150); experiment: GR-EFC Redistribution (AID 451; calls by dose curve; note: potency is the fitted concentration of half-maximal effect); conditions: CHO-K1 GR-EFC translocation, beta-gal luminescence, 2 h
Outline: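 CHO-K1 cells expressing nuclear EA and GR-ED fragments of b-gal; compounds titrated up to 46 uM final, 2 h at 37 C. GR nuclear translocation read as complemented b-gal luminescence after 1 h RT detection.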

[15] = target: Ubiquitin carboxyl-terminal hydrolase 1 (Homo sapiens) (UniProt O94782); experiment: Inhibitors of USP1/UAF1: Pilot qHTS (AID 504865); note: potency is the fitted concentration of half-maximal effect; nearly all actives have a fitted effect of over 35% in size
Outline: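 USP1/UAF1 complex (1nM) preincubated with compound 15 min at room temperature, then Ub-Rho substrate (150nM final) added. Fluorescence read kinetically at 480/540 nm, 6 reads every 60 seconds. Buffer: 50mM HEPES pH 7.8, 0.5mM EDTA, 0.1 mg/ml BSA, 1mM TCEP, 0.01% Tween-20.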

[16] = target: DNA dC->dU-editing enzyme APOBEC-3G (Homo sapiens) (UniProt Q9HC16); experiment: qHTS for inhibitors of Vif-A3G interactions: Validation (AID 588379)
Outline: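 Yellow fluorescence (Ex 488, Em 500-530) of Vif-coexpressing HeLa A3G-eYFP cells, scanned by Acumen cytometer, reports blocked A3G degradation. Cells plated at 700/well overnight at 37 deg C before compound addition, then a further overnight compound incubation at 37 deg C.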

[17] = system: Zika virus NS2B-NS3 protease (linked construct); experiment: 384 well plate NINDS Rhodamine confirmatory qHTS for Zika virus inhibitors (AID 1347164);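 note: fluorescence from protease cleavage of Ac-LKRR-rhodamine 110 substrate; potency is the fitted concentration of half-maximal effect; nearly all actives have a fitted effect of over 65% in size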
Outline: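 Linked protease at a final 5 nM, 30 nM or 60 nM was preincubated ~15 min with compounds, then given 10 microM Ac-LKRR-Rhodamine 110. Fluorescence (ex 485/em 538 nm) after 25 min in the dark at room temperature.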

[18] = Primary qHTS for small molecule stabilizers of the endoplasmic reticulum resident proteome: Secreted ER Calcium Modulated Protein (SERCaMP) assay (AID 1508630)
Outline: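 The SH-SY5Y reporter protocol was run at 3 concentrations up to 38.3 uM (primary) or 11 concentrations (follow-up): 16 h compound, 100 nM thapsigargin for 4 h, then extracellular luciferase luminescence.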

[19] = target: Rap guanine nucleotide exchange factor 3 (Homo sapiens) (UniProt O95398); experiment: Confirmatory qHTS for agonist of cAMP-regulated guanine nucleotide exchange factor 3 (EPAC1) (AID 1645881);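 note: EPAC1 catalysed release of BODIPY-GDP from Rap1B seen as fluorescence loss; nearly all actives have a fitted effect of over 75% in size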
[20] = target: Rap guanine nucleotide exchange factor 4 (Homo sapiens) (UniProt Q8WZA2); experiment: Confirmatory qHTS for agonist of cAMP-regulated guanine nucleotide exchange factor 4 (EPAC2) (AID 1645884);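 note: nucleotide exchange releases bodipy-GDP from Rap1 and this lowers its fluorescence; nearly all actives have a fitted effect of over 65% in size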
[21] = target: Rap guanine nucleotide exchange factor 4 (Homo sapiens) (UniProt Q8WZA2); experiment: Confirmatory qHTS for antagonist of cAMP-regulated guanine nucleotide exchange factor 4 (EPAC2) (AID 1645885); note: potency is the fitted concentration of half-maximal effect; nearly all actives have a fitted effect of over 25% in size

Chain of Furin (Homo sapiens) (P09958 whole entry, looked up): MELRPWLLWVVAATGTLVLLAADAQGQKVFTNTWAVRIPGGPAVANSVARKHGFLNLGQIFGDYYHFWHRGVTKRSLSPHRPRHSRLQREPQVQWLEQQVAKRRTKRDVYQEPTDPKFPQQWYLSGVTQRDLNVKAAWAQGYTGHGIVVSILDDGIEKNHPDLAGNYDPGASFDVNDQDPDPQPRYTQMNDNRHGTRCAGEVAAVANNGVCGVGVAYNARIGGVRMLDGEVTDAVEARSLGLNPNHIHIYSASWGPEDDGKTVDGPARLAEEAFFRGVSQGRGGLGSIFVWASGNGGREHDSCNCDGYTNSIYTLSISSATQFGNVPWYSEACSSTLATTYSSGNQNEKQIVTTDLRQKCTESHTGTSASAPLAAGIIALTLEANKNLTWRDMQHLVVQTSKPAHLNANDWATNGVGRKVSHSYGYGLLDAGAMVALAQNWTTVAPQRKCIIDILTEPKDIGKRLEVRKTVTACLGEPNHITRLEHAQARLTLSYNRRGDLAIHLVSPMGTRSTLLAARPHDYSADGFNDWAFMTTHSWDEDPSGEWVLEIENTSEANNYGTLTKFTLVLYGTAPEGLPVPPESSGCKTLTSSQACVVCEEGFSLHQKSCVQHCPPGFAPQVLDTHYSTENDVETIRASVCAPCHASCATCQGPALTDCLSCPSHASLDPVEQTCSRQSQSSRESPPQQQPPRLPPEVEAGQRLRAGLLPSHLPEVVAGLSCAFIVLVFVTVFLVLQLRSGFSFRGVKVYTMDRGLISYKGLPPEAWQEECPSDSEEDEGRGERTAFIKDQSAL
Chain of Cytochrome P450 3A4 (Homo sapiens) (P08684 whole entry, looked up): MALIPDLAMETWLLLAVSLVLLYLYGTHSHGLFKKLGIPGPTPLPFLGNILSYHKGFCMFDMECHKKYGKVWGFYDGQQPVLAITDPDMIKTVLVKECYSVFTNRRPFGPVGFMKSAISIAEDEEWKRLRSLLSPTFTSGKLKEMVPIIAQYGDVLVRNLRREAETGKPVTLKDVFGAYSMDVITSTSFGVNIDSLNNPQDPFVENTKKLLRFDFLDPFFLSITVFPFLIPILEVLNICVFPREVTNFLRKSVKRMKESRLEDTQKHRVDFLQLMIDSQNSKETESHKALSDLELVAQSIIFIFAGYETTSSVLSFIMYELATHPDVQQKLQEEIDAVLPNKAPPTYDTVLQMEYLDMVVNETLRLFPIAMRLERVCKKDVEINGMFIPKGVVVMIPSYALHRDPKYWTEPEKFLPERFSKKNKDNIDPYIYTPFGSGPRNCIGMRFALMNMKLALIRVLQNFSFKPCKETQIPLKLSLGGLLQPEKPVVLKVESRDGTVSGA
Chain of Glucocorticoid receptor (Homo sapiens) (P04150 whole entry, looked up, the tested form may be a part): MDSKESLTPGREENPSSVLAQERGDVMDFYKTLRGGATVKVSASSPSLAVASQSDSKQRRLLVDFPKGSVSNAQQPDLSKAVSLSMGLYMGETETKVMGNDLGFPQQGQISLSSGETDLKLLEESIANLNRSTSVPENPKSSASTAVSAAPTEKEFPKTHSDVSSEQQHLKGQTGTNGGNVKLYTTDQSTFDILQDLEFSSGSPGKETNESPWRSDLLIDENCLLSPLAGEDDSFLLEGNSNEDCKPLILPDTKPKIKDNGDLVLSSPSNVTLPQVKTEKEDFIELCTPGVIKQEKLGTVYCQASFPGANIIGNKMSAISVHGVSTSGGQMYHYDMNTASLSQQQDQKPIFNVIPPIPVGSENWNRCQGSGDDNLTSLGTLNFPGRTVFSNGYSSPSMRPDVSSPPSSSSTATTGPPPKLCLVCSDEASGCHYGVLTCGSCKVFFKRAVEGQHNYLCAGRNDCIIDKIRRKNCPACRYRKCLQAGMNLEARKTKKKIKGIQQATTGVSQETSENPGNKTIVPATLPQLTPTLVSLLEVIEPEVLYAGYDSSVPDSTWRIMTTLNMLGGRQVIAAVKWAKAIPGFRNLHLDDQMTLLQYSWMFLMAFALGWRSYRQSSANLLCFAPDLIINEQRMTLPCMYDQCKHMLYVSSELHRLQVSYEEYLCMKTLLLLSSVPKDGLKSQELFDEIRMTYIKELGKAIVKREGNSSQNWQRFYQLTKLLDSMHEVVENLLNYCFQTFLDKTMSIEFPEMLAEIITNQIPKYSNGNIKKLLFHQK
Chain of Rap guanine nucleotide exchange factor 4 (Homo sapiens) (Q8WZA2 whole entry, looked up): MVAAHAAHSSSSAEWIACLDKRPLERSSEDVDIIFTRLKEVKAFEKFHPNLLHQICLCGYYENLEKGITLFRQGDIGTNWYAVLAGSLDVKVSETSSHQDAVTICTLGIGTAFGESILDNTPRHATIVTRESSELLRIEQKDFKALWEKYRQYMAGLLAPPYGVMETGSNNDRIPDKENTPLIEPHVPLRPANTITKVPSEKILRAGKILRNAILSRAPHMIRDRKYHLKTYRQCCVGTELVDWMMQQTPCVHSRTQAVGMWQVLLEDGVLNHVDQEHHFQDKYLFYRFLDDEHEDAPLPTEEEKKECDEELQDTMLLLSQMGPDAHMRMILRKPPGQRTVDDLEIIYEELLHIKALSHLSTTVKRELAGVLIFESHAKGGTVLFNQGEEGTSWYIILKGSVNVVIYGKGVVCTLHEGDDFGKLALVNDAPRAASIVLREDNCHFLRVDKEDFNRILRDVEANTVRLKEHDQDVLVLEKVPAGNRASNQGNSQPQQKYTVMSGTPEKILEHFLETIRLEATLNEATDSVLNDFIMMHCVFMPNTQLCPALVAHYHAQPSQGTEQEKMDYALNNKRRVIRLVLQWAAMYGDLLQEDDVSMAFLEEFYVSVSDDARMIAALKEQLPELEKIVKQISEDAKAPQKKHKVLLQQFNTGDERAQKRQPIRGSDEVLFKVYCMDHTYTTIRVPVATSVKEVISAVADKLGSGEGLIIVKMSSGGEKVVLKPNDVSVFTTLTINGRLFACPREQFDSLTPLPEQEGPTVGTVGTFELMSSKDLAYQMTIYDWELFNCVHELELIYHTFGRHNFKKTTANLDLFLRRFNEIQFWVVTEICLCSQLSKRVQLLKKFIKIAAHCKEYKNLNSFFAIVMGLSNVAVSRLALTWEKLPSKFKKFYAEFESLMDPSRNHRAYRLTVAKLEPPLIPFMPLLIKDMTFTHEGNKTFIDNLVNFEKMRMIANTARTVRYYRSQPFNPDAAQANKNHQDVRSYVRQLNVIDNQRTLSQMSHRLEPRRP
Chain of DNA dC->dU-editing enzyme APOBEC-3G (Homo sapiens) (Q9HC16 whole entry, looked up): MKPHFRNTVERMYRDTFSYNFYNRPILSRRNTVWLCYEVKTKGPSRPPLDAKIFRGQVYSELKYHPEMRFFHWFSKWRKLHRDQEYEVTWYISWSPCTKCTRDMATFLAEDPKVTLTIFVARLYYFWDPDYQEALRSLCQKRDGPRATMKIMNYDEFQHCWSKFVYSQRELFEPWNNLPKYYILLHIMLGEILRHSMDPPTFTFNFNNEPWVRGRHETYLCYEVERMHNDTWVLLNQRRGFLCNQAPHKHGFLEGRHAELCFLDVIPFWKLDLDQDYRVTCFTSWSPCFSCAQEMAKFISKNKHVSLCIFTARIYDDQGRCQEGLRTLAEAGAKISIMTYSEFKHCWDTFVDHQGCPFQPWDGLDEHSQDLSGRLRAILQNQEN
Chain of Rap guanine nucleotide exchange factor 3 (Homo sapiens) (O95398 whole entry, looked up): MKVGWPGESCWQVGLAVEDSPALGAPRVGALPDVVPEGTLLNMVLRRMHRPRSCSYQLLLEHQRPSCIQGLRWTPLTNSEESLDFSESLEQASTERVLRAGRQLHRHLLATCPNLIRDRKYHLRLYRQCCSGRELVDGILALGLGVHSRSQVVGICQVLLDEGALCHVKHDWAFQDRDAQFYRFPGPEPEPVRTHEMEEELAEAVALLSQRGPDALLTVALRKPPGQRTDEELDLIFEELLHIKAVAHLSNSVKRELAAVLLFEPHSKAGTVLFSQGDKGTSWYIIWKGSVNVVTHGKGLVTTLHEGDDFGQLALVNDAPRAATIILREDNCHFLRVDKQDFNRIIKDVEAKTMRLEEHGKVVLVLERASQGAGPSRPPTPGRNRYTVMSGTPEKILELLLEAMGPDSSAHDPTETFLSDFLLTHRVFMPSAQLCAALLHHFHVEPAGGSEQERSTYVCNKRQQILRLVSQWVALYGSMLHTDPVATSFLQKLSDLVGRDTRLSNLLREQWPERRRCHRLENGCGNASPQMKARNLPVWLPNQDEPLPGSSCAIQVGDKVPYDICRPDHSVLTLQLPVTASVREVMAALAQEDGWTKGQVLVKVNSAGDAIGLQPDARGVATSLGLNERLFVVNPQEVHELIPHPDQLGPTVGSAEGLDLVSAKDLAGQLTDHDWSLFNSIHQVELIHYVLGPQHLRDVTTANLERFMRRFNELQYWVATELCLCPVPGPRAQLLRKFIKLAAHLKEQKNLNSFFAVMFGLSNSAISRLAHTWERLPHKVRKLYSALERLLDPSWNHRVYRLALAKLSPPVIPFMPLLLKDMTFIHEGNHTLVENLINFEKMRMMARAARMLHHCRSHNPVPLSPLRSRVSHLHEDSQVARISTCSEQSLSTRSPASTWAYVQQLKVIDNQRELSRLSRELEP

SMILES: CCCCOc1ccc(C2C(=O)N(C3CCCCC3)CC(=O)N2C2CCCCC2)cc1 (stereo not drawn)
- Potency (Furin (Homo sapiens)): inactive
- Potency [1]: inactive
- Potency [2]: inactive
- Potency [3]: inactive

SMILES: CC1OC(OC2C(O)CC(OC3C(O)CC(OC4CCC5(C)C(CCC6C5CC(O)C5(C)C(C7=CC(=O)OC7)CCC65O)C4)OC3C)OC2C)CC(O)C1O (stereo not drawn)
- Potency (Furin (Homo sapiens)): inactive
- Potency [1]: inactive
- Potency [2]: inactive
- Potency [3]: 0.214 µM (active)

SMILES: O=S(=O)(N[C@H]1CO[C@H]2[C@@H]1OC[C@@H]2n1nnnc1-c1ccc2c(c1)OCO2)c1ccc2ccccc2c1
- Potency [4]: inactive
- Potency [5]: inactive
- Potency [3]: inactive

SMILES: O=C(COc1ccccc1C(=O)OCC(=O)Nc1cccc2ccccc12)Nc1ccc(Br)cc1
- Potency (Furin (Homo sapiens)): inactive
- Potency [3]: inactive

SMILES: O=C1C=CC(=O)c2c(O)c(Cl)c(Cl)c(O)c21
- Potency [6]: 31.6 µM (active)
- Potency [7]: inactive
- outcome [8]: inactive
- outcome [9]: inactive
- activity change, negative = inhibition ([10]; at 57.5 µM (top of the series)): 5.17% (inactive)
- max response ([10]; measured here: cell count channel max response): 0.303%
- max response ([10]; measured here: lipid channel max response): 7.95%
- Potency (Furin (Homo sapiens)): inactive
- Potency [11]: inactive
- Potency [3]: inactive

SMILES: COc1ccc(NS(=O)(=O)c2ccc(NS(=O)(=O)c3ccc4c(c3)OCCO4)cc2)cc1
- Potency (Furin (Homo sapiens)): inactive
- Potency [12]: 355 µM (active)

SMILES: O=C(OCc1cc(=O)n2nc(C3CC3)sc2n1)c1cccc(NC(=O)c2ccccc2Cl)c1
- Potency (Furin (Homo sapiens)): inactive
- Potency [3]: inactive

SMILES: COc1ccccc1-c1ccnc(N[C@H]2CO[C@H]3[C@@H]2OC[C@@H]3NS(=O)(=O)c2ccc3ccccc3c2)n1
- Potency [4]: inactive
- Potency [5]: inactive
- Potency [3]: 16.5 µM (active)

SMILES: Cc1ccc(-c2nnc(Nc3ccc(O)cc3)c3ccccc23)cc1S(=O)(=O)NC(C)(C)CO
- Potency (Furin (Homo sapiens)): inactive
- Potency [3]: inactive

SMILES: Cc1cc(C)cc(C(=O)N(C)[C@H](Cc2ccc(-c3ccccc3)cc2)C(=O)N[C@@H](Cc2c[nH]c3ccccc23)C(=O)O)c1
- Potency [13]: > 46 µM (inactive)
- Potency [14]: > 46 µM (inactive)
- Potency [7]: inactive
- Potency [15]: 79.4 µM (active)
- Potency [16]: inactive
- Potency [4]: 9.61 µM (active)
- Potency [5]: 19.2 µM (active)
- Potency [11]: 1.75 µM (active)
- Potency [12]: 158 µM (active)
- Potency [17]: 28.2 µM (active)
- Potency [1]: inactive
- Potency [2]: inactive
- Potency [18]: inactive
- outcome [19]: inactive
- outcome [20]: inactive
- Potency [21]: 55.5 µM (active)
